This is an account of results in PubChem BioAssay (Tox21).

Where “and” joins values, the source holds several entries; their conditions need not be identical. Equal values may be shown once. Inconclusive results are not listed. Calls of active or inactive are those of the source. Unless noted, calls come from the whole dose curve; as a rule, active = well fitted curve in the direction sought with a large enough effect in the repeat runs; inconclusive = weak or mixed curves; inactive = no such curve, though single readings can be large; an effect the other way counts as inactive or inconclusive.

In test [1] the target is Thyrotropin receptor (Homo sapiens) (UniProt P16473). Description: qHTS assay to identify small molecule antagonists of the thyroid stimulating hormone receptor (TSHR) signaling pathway (AID 1259385; calls by dose curve; note: nearly all actives have a fitted effect of over 20% in size). The essentials: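 TSHR-HEK293 cells were plated and held 18 h at 37C/5% CO2, then given compound plus Ro20-1724 and stimulated with TSH at 1.5 ng/mL final. After 30 min at room temperature, cAMP was detected with cAMP-d2/anti-cAMP-cryptate (1 h) by fluorescence.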
Thyrotropin receptor (Homo sapiens), sequence (P16473 whole entry, looked up): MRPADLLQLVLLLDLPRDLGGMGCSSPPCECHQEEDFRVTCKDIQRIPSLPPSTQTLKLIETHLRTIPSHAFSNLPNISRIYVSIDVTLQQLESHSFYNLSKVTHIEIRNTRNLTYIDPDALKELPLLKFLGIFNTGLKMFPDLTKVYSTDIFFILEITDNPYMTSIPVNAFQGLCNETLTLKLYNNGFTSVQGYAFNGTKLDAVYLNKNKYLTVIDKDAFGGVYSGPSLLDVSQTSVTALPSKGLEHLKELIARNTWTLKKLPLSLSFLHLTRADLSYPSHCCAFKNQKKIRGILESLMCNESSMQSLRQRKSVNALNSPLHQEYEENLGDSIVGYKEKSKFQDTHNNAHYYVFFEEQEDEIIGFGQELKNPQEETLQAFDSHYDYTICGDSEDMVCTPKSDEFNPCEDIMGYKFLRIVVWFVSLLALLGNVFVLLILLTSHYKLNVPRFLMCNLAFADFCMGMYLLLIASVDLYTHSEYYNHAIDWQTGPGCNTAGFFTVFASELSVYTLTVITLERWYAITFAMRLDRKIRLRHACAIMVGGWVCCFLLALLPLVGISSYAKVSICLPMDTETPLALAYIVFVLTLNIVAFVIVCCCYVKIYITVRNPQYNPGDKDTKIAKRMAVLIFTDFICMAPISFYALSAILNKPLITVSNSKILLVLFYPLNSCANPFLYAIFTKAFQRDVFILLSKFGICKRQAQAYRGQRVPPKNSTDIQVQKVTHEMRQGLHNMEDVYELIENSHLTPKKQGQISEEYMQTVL
In general terms: qHTS replaces the single test concentration by a dilution series.

Test [2] in a line: qHTS assay to identify small molecule agonists of the estrogen receptor alpha (ER-alpha) signaling pathway in the presence of an antagonist - cell viability counter screen (AID 1259386).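 Note: cells exposed to compounds for 22 h at 37 °C before the viability read; nearly all actives have a fitted effect of over 30% in size.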 Note: potency is the fitted concentration of half-maximal effect. The essentials: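 ICI-182,780 at 10.0nM final accompanies the compound titration (15 concentrations, 22hr, 37C) on VM7Luc4E2 cells. The CellTiter-Fluor fluorescence readout runs in the same wells as the luciferase assay.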

Test [3] addresses Progesterone receptor (Homo sapiens) (UniProt P06401). Description: qHTS assay to identify small molecule agonists of the progesterone receptor (PR) signaling pathway (AID 1346784; calls by dose curve; note: nearly all actives have a fitted effect of over 30% in size). In outline:
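Cells (PR-UAS-bla HEK 293T, GripTite) were plated in assay medium containing 2% charcoal-stripped FBS and incubated 6 hr. Test compounds in DMSO were added for 16 hr at 37C. FRET substrate was then loaded for 2 hr at room temperature before fluorescence reading.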

The target is the same in test [4]. Description: qHTS assay to identify small molecule antagonists of the progesterone receptor (PR) signaling pathway (AID 1346795; active = well fitted inhibition curve with a large enough effect in the signal ratio in the repeat runs, not every such curve was filed as active; the % refers to the signal ratio; note: potency is the fitted concentration of half-maximal effect). The essentials:
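Antagonist mode: compounds tested against 1 nM (final) promegestone stimulation in HEK293T cells expressing PR-UAS-bla reporter, 16 hr at 37C, 5% CO2; beta-lactamase activity detected via B/G FRET substrate after 2 hr at room temperature.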

The nature of test [5]: qHTS assay to identify small molecule antagonists of the progesterone receptor (PR) signaling pathway - cell viability counter screen (AID 1346798). Note: series mostly up to about 92 µM; nearly all actives have a fitted effect of over 50% in size. The essentials: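 Counter screen for cytotoxicity: viability of PR-UAS-bla HEK293T cells was measured with CellTiter-Glo luminescence following 16 hr compound exposure in the presence of R5020.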
The nature of test [6]: qHTS assay to identify small molecule agonists of the progesterone receptor (PR) signaling pathway - cell viability counter screen (AID 1346799; calls by dose curve; note: nearly all actives have a fitted effect of over 45% in size). The essentials:
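Cells (PR-UAS-bla HEK293T) are plated at 3,000/well in 2% charcoal-stripped FBS medium, rested 6 hr, dosed and incubated 16 hr at 37C. CellTiter-Glo is then added and luminescence measured after 30 min at room temperature.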

Test [7] in a line: qHTS assay to identify small molecule agonists of the TGF-beta/Smad signaling pathway - cell viability counter screen (AID 1346829). Note: top concentration of the series differs between compounds; nearly all actives have a fitted effect of over 45% in size. In outline:
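Tox21 qHTS format: SBE-bla HEK 293T cells treated with DMSO-dissolved compounds for 5 hr; CellTiter-Glo luminescence after 30 min at room temperature.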

Test [8] in a line: qHTS assay to identify small molecule agonists of the TGF-beta/Smad signaling pathway (AID 1346859; active = well fitted activation curve with a large enough effect in the signal ratio in the repeat runs, not every such curve was filed as active; the % refers to the signal ratio; note: series mostly up to about 77 µM). The essentials:
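Reporter line: HEK 293T with stably integrated SBE-controlled beta-lactamase. Compound exposure lasts 5 hr at 37 C and 5% CO2; substrate loading follows for 2 hr at room temperature, with emission read at 460 and 530 nm.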

Test [9] deals with Thyrotropin-releasing hormone receptor (Homo sapiens) (UniProt P34981). Nature of the test: qHTS assay to identify small molecule antagonists of the thyrotropin-releasing hormone receptor (TRHR) signaling pathway (AID 1346877; active = well fitted inhibition curve with a large enough effect in the repeat runs, not every such curve was filed as active; note: series mostly up to about 51 µM). In outline: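 Screening used HEK293 cells engineered with TRHR, with a brief 5 min room-temperature compound exposure preceding addition of TRH to 1 nM. The read-out was kinetic calcium-dye fluorescence, concentration-response from 15 doses in triplicate.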
Thyrotropin-releasing hormone receptor (Homo sapiens), sequence (P34981 whole entry, looked up): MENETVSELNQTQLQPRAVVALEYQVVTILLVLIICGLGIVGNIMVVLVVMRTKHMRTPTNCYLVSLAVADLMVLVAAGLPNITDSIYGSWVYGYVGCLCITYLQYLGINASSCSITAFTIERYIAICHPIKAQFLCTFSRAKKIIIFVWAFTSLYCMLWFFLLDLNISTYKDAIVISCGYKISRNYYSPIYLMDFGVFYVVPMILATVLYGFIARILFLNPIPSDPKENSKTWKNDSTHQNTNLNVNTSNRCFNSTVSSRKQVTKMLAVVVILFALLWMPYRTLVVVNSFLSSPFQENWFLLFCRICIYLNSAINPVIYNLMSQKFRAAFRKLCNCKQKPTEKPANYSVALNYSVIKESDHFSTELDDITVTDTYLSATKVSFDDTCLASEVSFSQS

Test [10] is described as follows: qHTS assay to identify small molecule antagonists of the TGF-beta/Smad signaling pathway - cell viability counter screen (AID 1346824). Note: nearly all actives have a fitted effect of over 50% in size. In outline: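 SBE-bla HEK 293T cells were plated overnight at 37 C, then given compounds in DMSO plus TGF-beta1 (added as 0.25 ng/mL solution) for 5 hr. After the bla read, CellTiter-Glo was added to the same wells and luminescence read after 30 min at room temperature.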

Progesterone receptor (Homo sapiens), sequence (P06401 whole entry, looked up): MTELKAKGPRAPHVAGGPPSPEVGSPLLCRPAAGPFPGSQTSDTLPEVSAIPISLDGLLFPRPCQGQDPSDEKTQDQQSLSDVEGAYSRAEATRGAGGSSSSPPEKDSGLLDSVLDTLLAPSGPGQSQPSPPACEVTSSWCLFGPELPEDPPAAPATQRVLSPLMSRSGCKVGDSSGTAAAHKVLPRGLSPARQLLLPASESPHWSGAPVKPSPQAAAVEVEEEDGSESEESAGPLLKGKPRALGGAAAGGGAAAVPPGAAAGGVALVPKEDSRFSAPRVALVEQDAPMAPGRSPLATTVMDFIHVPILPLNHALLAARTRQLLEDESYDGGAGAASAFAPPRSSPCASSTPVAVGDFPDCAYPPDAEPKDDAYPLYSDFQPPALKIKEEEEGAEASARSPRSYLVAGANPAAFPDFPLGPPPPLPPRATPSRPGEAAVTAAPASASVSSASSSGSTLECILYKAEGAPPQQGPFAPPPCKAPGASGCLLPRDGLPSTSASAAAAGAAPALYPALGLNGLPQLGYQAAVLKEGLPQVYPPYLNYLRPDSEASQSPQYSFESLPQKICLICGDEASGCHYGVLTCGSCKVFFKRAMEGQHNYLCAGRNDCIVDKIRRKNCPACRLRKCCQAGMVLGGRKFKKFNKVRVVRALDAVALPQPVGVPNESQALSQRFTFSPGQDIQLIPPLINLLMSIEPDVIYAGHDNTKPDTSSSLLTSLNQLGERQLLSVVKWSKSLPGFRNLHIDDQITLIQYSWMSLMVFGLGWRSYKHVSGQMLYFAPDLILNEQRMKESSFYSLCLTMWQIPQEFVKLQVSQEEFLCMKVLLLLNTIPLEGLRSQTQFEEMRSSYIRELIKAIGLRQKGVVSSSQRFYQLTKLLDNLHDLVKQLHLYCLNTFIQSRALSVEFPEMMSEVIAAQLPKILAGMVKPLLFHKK

Consider `C=CC(=O)OCCC(=O)O`, for which the compound was classed as inactive in test [1], in test [5], in test [6], in test [7], in test [8] and in test [9]. For the same compound, the Potency entry in test [2], in test [3] and in test [4] was “inactive” each time.

For the compound `CC(O)CC(C)(C)O` (stereo unspecified), the Potency entry in test [2], in [3] and in test [4] was “inactive” each time. Also, the compound was classed as inactive in test [5], in test [6], in test [10], in test [7], in [8] and in test [9].

As for `CCOC(=O)c1ccc(N)cc1`, the compound was classed as inactive in test [1], in test [5], in test [6], in [7] and in [9]. For the same compound, the Potency entry in test [2] and in test [3] was “inactive” in each case.

Turning to `CC(=O)Oc1ccc(C)cc1`, the Potency result in [2], in test [3] and in test [4] was “inactive” in each case. Further, the result in test [5], in [6], in [10], in [7], in [8] and in [9] was inactive.

As to `C=CCc1ccc(OC)c(OC)c1`, the result in [1], in test [5], in [6], in test [10], in test [7] and in test [8] was inactive. The Potency result in test [2] was “inactive”.

Consider `CC(C)c1cccc(C(C)C)c1`, for which the outcome in test [1], in test [5], in [6] and in test [7] was inactive. Besides, in test [2], the Potency entry is “inactive”.

Take `CC1(C)NC(=O)NC1=O`: the result in test [1], in test [5], in test [6], in test [10], in test [7] and in test [9] was inactive. Moreover, the Potency entry in test [2] was “inactive”.

Consider `CCCCCCCCCCCCCCCC(=O)OC(C)C`, for which the Potency result in [2], in test [3] and in test [4] was “inactive” throughout. Also, the compound was classed as inactive in test [5], in test [6], in test [7], in [8] and in [9].

`O=c1[nH]cnc2[nH]ncc12`: the Potency result in [2], in test [3] and in test [4] was “inactive” throughout. Moreover, the compound was classed as inactive in test [5], in test [6], in test [7] and in test [8].

Consider `C[C@]12CC[C@@H]3c4ccc(O)cc4CC[C@H]3[C@@H]1C[C@@H](O)[C@@H]2O`, for which the result in test [1], in test [5], in test [6] and in test [7] was inactive. Moreover, the Potency entry in test [2] and in [3] was “inactive” throughout.

Regarding `CCO[Si](CCC#N)(OCC)OCC`, the Potency entry in test [2], in test [3] and in [4] was “inactive” each time. Besides, the call in test [5], in [6], in test [7], in test [8] and in [9] was inactive.

On to `CC(C)(C#N)c1cc(Cn2cncn2)cc(C(C)(C)C#N)c1`, for which the Potency entry in test [2], in [3] and in [4] was “inactive” throughout. For the same compound, the call in [5], in test [6], in test [10] and in test [7] was inactive.

Take `O=C(OCC1CCC2OC2C1)C1CCC2OC2C1` (stereo unspecified): the compound was called inactive in [1], in [5], in test [6], in test [10] and in test [7]. The Potency entry in test [3] and in test [4] was “inactive” in each case.

Take `OC1C(O)C(O)C(O)C(O)C1O` (stereo unspecified): the compound was classed as inactive in test [1], in test [5], in [6], in test [7] and in test [9]. Moreover, the Potency result in test [2], in [3] and in test [4] was “inactive” each time.

On to `Cc1ccc([N+](=O)[O-])cc1S(=O)(=O)O`, for which the call in test [1], in [5], in test [6], in [7], in [8] and in test [9] was inactive. The Potency result in test [2], in test [3] and in test [4] was “inactive” in each case.

As for `CC(=O)c1ccc(O)cc1`, the call in [1], in test [5], in test [6], in test [7] and in [9] was inactive. The Potency entry in [2], in test [3] and in [4] was “inactive” throughout.

Regarding `COc1ccc(CCC(C)=O)cc1`, the outcome in [1], in test [5], in test [6], in test [7], in test [8] and in test [9] was inactive. Further, the Potency result in test [2], in [3] and in test [4] was “inactive” in each case.

As to `NCCCCCCN`, the outcome in [1], in test [5], in test [6], in [7] and in test [9] was inactive. The Potency result in test [2], in test [3] and in test [4] was “inactive” throughout.

With `CCCCCC(=O)O`, the result in test [1], in test [5], in test [6], in test [7] and in [9] was inactive. Also, the Potency entry in test [2], in [3] and in test [4] was “inactive” in each case.

With `CSc1ccc(Cl)cc1`, the compound was called inactive in test [1], in test [5], in test [6], in [7] and in [9]. Moreover, the Potency result in [2], in test [3] and in test [4] was “inactive” each time.

Consider `CCCCCCCC=O`, for which the Potency entry in [2], in [3] and in test [4] was “inactive” each time. The call in test [5], in test [6], in test [10], in test [7], in [8] and in [9] was inactive.

In the case of `CC(C)(C)c1cc(Cc2cc(C(C)(C)C)c(O)c(C(C)(C)C)c2)cc(C(C)(C)C)c1O`, the call in test [1], in test [5], in [6], in test [7], in test [8] and in [9] was inactive. The Potency result in [2], in [3] and in [4] was “inactive” throughout.

Turning to `O=C1CCCC1`, the Potency entry in test [2], in [3] and in test [4] was “inactive” each time. The outcome in test [5], in test [6], in [10], in test [7], in test [8] and in test [9] was inactive.

For `COCCCN`, the compound was called inactive in test [1], in [5], in test [6], in test [7], in test [8] and in test [9]. Further, the Potency result in [2], in test [3] and in [4] was “inactive” in each case.

Turning to `CCCCOC(=O)c1ccc(N)cc1`, the compound was classed as inactive in test [1], in test [5], in [6], in test [7] and in test [9]. The Potency entry in test [2] and in test [3] was “inactive” each time.

Consider `O=S(=O)(O)c1ccc(N=Nc2c(O)ccc3cc(S(=O)(=O)O)ccc23)cc1`, for which the Potency in test [2] was 48.8 µM (active) and 27.3 µM (active). Further, the Potency result in [3] and in test [4] was “inactive” each time. Besides, the outcome in test [5], in [6], in [10], in test [7] and in test [9] was inactive.

On to `CC(C)OP(=O)(CP(=O)(OC(C)C)OC(C)C)OC(C)C`, for which the Potency result in test [2], in test [3] and in test [4] was “inactive” in each case. Also, the result in test [5], in test [6], in test [10], in [7], in [8] and in [9] was inactive.

`OCc1cccc(Oc2ccccc2)c1`: the compound was classed as inactive in [1], in test [5], in test [6], in test [7] and in [9]. In addition, the Potency result in test [2] and in [3] was “inactive” in each case. Further, the Potency in test [4] is 54.5 µM (active).

For `CC(=O)OC1CC(C)OC(C)O1` (stereo unspecified), the Potency entry in test [2], in [3] and in test [4] was “inactive” throughout. Besides, the outcome in test [5], in test [6], in test [10], in test [7] and in test [9] was inactive.

Take `NC(=S)NNC(N)=S`: the call in [1], in [5], in [6], in test [7], in test [8] and in [9] was inactive. In addition, the Potency result in test [2], in test [3] and in test [4] was “inactive” each time.

Consider `COc1ccc(OC)cc1`, for which the compound was called inactive in [1], in test [5], in [6], in test [7], in [8] and in test [9]. For the same compound, the Potency result in test [2], in test [3] and in test [4] was “inactive” each time.

Regarding `CNC(=S)N(C)C`, the Potency result in [2], in test [3] and in test [4] was “inactive” in each case. The result in test [5], in test [6], in [10], in test [7] and in [8] was inactive.
